{"source": "the supplement of paper PMC10849652", "note": "Of roughly 7,900 targets only a part is listed; those with a hit were picked by preference. About 0.6% of all pairs of compound and target were hits. Unmarked numbers belong to inactive results."}
{"compound": "Cc1sc2c(c1C)C(c1ccc(Cl)cc1)=N[C@@H](CC(=O)OC(C)(C)C)c1nnc(C)n1-2", "test": "log2 fold change, soluble protein after heating vs DMSO (PISA); higher = thermal stabilisation; K562 cells, 10 uM, 30 min; active = over 0.2 and 3.5 SD of the protein, either way, in both replicates (recomputed)", "in_short": "(§1)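 K562 cells at 2×10^6 cells/mL were treated for 30 min with 10 μM compound, and aliquots were heated for 3 min over 48°C-58°C before pooling. Extraction used PBS with 0.5% NP-40 at 4°C, and soluble protein was the supernatant after 21,000xg for 90 min, measured by TMTpro 16plex LC-MS/MS with channel sums equalised. Thermal stability values, relative to control samples and from duplicates, are log2 fold changes.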"}
{"target": "GTF2A2 (UniProt P52657)", "log2 fold change": -0.064}
{"target": "FANCD2 isoform 1 (UniProt Q9BXW9)", "log2 fold change": -0.041}
{"target": "GTF2A1 (UniProt P52655)", "sequence (P52655 whole entry, looked up)": "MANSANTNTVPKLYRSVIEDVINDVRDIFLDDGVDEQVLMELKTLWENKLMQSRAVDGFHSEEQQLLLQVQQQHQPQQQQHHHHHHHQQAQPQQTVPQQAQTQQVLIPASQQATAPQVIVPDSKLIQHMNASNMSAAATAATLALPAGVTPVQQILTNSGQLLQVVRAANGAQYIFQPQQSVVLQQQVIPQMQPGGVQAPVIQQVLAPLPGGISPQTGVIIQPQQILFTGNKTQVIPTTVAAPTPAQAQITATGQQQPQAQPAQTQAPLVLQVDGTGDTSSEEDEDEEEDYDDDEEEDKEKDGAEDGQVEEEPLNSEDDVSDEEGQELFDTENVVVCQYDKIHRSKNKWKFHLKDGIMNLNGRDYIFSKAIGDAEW", "log2 fold change": -0.004}
{"target": "FMC1 (UniProt Q96HJ9)", "sequence (Q96HJ9 whole entry, looked up)": "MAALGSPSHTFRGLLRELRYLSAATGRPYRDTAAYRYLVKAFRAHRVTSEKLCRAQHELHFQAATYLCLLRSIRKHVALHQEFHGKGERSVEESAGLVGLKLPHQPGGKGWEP", "log2 fold change": 0}
{"target": "FAT2 (UniProt Q9NYQ8)", "log2 fold change": -0.091}
{"target": "GLIPR2 (UniProt Q9H4G4)", "log2 fold change": 0.028}
{"target": "FUCA1 (UniProt P04066)", "sequence (P04066 whole entry, looked up)": "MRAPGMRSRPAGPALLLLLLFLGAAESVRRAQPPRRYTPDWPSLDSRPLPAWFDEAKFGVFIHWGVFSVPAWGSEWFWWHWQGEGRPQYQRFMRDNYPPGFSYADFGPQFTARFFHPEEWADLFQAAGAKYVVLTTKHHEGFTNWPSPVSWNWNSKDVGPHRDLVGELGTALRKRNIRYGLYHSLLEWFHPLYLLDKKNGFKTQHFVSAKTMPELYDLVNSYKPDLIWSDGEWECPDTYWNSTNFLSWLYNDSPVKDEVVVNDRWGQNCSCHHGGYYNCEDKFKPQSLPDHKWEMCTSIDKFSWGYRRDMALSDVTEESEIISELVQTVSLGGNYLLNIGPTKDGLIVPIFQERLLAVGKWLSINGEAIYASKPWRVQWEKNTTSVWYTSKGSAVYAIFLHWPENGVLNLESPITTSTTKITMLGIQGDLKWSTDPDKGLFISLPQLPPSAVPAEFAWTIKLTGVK", "log2 fold change": 0.018}
{"target": "FAT1 (UniProt Q14517)", "log2 fold change": -0.071}
{"target": "HDAC10 (UniProt Q969S8)", "sequence (Q969S8 whole entry, looked up)": "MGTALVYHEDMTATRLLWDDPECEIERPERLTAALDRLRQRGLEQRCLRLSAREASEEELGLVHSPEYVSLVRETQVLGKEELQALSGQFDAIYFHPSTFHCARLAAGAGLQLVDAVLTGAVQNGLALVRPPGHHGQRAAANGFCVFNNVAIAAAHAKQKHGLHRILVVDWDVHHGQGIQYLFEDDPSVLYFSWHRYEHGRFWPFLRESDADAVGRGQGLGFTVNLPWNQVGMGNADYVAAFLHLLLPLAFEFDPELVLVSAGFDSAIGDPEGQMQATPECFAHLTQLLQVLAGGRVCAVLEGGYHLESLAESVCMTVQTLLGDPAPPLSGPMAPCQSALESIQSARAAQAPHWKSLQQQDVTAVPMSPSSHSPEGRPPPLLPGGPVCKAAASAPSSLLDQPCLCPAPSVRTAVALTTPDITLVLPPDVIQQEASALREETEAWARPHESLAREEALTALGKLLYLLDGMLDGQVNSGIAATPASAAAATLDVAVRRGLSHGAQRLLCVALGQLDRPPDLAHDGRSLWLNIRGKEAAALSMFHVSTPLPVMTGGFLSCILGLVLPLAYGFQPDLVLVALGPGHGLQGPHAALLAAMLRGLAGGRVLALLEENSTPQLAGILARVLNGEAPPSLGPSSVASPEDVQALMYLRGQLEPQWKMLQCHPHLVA", "log2 fold change": 0.12}
{"target": "HAUS4 (UniProt Q9H6D7)", "log2 fold change": -0.021}
{"target": "H1FX (UniProt Q92522)", "sequence (Q92522 whole entry, looked up)": "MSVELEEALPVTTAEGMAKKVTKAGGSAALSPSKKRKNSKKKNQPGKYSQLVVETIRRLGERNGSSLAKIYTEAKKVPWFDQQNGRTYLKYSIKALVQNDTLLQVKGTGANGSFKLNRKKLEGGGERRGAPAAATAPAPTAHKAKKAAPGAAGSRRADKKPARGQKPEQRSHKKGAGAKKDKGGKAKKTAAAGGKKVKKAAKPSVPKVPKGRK", "log2 fold change": 0.135}
{"target": "HK2 (UniProt P52789)", "log2 fold change": -0.025}
{"target": "GAGE12F (UniProt P0CL80)", "sequence (P0CL80 whole entry, looked up)": "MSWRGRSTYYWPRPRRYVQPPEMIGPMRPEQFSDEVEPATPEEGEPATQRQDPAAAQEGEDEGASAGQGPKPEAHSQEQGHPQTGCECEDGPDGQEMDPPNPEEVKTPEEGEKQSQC", "log2 fold change": -0.089}
{"target": "GYG1 (UniProt P46976)", "sequence (P46976 whole entry, looked up)": "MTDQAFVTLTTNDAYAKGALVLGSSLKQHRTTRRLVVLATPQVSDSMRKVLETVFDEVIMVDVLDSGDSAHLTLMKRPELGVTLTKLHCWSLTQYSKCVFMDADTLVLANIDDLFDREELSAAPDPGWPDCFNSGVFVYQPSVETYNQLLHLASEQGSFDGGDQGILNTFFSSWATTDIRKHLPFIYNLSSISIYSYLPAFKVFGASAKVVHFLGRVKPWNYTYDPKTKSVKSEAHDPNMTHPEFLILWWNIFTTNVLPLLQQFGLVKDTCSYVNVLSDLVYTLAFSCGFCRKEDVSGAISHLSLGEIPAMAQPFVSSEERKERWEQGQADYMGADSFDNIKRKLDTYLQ", "log2 fold change": -0.008}
{"target": "HMOX2 (UniProt P30519)", "sequence (P30519 whole entry, looked up)": "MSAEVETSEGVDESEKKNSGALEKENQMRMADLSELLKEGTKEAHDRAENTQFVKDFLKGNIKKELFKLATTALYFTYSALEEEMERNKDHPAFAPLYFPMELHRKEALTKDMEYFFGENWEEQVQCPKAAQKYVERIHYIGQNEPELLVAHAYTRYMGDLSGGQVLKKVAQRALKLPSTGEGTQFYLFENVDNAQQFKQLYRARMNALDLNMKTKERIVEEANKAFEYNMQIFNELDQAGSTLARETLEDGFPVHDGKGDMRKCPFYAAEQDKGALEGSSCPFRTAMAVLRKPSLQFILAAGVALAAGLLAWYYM", "log2 fold change": 0.047}
{"target": "HNRNPH2 (UniProt P55795)", "log2 fold change": -0.035}
{"target": "GDE1 (UniProt Q9NZC3)", "log2 fold change": -0.078}
{"target": "HDAC2 (UniProt Q92769)", "log2 fold change": -0.002}
{"target": "GTF2E2 (UniProt P29084)", "log2 fold change": -0.058}
{"target": "GPAT4 (UniProt Q86UL3)", "log2 fold change": -0.046}
{"target": "FDFT1 (UniProt P37268)", "log2 fold change": 0.109}
{"target": "HSPA8 (UniProt E9PN89)", "log2 fold change": 0.133}
{"target": "IFI30 (UniProt P13284)", "log2 fold change": 0.004}
{"target": "FBXO6 (UniProt Q9NRD1)", "sequence (Q9NRD1 whole entry, looked up)": "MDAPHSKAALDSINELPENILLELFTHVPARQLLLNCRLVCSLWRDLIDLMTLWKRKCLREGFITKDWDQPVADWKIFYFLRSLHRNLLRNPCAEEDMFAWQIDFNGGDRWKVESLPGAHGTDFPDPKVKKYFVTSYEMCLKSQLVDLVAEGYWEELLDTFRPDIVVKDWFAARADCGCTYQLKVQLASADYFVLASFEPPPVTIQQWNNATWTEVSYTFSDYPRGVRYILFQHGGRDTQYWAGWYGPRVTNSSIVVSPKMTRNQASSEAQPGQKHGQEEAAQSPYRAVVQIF", "log2 fold change": -0.041}
{"target": "HMGB3 (UniProt O15347)", "sequence (O15347 whole entry, looked up)": "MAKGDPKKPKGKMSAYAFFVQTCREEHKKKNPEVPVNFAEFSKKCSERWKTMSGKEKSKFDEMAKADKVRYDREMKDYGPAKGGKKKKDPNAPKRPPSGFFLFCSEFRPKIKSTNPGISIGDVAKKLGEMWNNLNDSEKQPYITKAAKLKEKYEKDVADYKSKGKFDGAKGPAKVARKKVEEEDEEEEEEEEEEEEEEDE", "log2 fold change": -0.055}
{"target": "HRAS (UniProt P01112)", "sequence (P01112 whole entry, looked up)": "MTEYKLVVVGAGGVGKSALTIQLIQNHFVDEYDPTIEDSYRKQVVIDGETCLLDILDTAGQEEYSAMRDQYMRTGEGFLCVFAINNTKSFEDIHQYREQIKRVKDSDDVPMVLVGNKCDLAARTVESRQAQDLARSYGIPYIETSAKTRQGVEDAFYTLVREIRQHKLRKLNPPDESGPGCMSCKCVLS", "log2 fold change": 0.016}
{"target": "HOOK3 (UniProt Q86VS8)", "sequence (Q86VS8 whole entry, looked up)": "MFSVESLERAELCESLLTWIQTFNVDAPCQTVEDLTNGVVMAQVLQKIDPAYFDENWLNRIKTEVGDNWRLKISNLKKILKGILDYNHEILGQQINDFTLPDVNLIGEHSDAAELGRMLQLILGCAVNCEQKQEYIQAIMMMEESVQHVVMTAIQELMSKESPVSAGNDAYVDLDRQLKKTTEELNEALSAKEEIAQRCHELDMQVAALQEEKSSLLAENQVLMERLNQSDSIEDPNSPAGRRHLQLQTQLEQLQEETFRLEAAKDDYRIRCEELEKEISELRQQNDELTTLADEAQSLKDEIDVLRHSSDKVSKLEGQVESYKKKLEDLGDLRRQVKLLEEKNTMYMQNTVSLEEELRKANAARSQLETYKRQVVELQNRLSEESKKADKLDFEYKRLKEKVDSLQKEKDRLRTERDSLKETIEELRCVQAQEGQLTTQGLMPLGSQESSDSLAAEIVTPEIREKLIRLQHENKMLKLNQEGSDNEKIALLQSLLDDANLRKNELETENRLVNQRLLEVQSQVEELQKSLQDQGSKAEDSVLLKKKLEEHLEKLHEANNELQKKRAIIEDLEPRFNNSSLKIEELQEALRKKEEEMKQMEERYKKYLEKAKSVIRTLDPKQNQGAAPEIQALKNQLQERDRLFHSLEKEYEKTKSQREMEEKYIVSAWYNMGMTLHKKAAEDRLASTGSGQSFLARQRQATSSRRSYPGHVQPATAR", "log2 fold change": 0}
{"target": "GTPBP6 (UniProt O43824)", "sequence (O43824 whole entry, looked up)": "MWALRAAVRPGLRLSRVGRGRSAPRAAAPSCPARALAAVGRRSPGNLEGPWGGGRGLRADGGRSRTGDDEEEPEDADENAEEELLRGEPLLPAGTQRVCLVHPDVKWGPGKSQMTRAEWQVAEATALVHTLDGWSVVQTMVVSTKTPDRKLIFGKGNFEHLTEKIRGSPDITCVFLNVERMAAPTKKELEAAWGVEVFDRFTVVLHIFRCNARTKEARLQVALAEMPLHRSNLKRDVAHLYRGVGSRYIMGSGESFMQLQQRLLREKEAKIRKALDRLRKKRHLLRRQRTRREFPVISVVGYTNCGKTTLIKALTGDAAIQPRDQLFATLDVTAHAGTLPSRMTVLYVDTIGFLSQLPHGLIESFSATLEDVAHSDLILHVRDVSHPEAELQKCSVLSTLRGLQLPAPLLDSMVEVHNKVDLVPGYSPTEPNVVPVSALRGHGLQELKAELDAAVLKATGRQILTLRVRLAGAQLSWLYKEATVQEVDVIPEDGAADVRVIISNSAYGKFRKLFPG", "log2 fold change": -0.062}
{"target": "HDHD2 (UniProt Q9H0R4)", "sequence (Q9H0R4 whole entry, looked up)": "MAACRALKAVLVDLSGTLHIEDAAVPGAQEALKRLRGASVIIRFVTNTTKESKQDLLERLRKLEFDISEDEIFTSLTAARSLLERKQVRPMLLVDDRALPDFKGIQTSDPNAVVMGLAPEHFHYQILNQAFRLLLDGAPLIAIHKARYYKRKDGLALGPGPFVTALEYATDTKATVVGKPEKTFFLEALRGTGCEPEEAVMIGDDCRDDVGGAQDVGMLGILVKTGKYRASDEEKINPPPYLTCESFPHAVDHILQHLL", "log2 fold change": 0.03}
{"target": "FANCI (UniProt Q9NVI1)", "log2 fold change": -0.008}
{"target": "HBZ (UniProt P02008)", "log2 fold change": -0.132}
{"compound": "c1ccc([C@@H]2C[C@H]2NC2CCNCC2)cc1", "test": "log2 fold change, soluble protein after heating vs DMSO (PISA); higher = thermal stabilisation; K562 cells, 10 uM, 30 min; active = over 0.2 and 3.5 SD of the protein, either way, in both replicates (recomputed)", "in_short": "as §1"}
{"target": "GTF2A2 (UniProt P52657)", "log2 fold change": -0.017}
{"target": "FANCD2 isoform 1 (UniProt Q9BXW9)", "log2 fold change": -0.009}
{"target": "GTF2A1 (UniProt P52655)", "log2 fold change": -0.006}
{"target": "FMC1 (UniProt Q96HJ9)", "log2 fold change": -0.002}
{"target": "FAT2 (UniProt Q9NYQ8)", "log2 fold change": -0.218}
{"target": "GLIPR2 (UniProt Q9H4G4)", "log2 fold change": -0.017}
{"target": "FUCA1 (UniProt P04066)", "log2 fold change": 0.053}
{"target": "FAT1 (UniProt Q14517)", "log2 fold change": 0.155}
{"target": "HDAC10 (UniProt Q969S8)", "log2 fold change": -0.051}
{"target": "HAUS4 (UniProt Q9H6D7)", "log2 fold change": -0.002}
{"target": "H1FX (UniProt Q92522)", "log2 fold change": -0.005}
{"target": "HK2 (UniProt P52789)", "log2 fold change": -0.016}
{"target": "GAGE12F (UniProt P0CL80)", "log2 fold change": 0.012}
{"target": "GYG1 (UniProt P46976)", "log2 fold change": -0.019}
{"target": "HMOX2 (UniProt P30519)", "log2 fold change": -0.036}
{"target": "HNRNPH2 (UniProt P55795)", "log2 fold change": -0.003}
{"target": "GDE1 (UniProt Q9NZC3)", "log2 fold change": -0.055}
{"target": "HDAC2 (UniProt Q92769)", "log2 fold change": 0.111}
{"target": "GTF2E2 (UniProt P29084)", "log2 fold change": 0.012}
{"target": "GPAT4 (UniProt Q86UL3)", "log2 fold change": -0.015}
{"target": "FDFT1 (UniProt P37268)", "log2 fold change": -0.021}
{"target": "HSPA8 (UniProt E9PN89)", "log2 fold change": 0.104}
{"target": "IFI30 (UniProt P13284)", "log2 fold change": 0.048}
{"target": "FBXO6 (UniProt Q9NRD1)", "log2 fold change": -0.032}
{"target": "HMGB3 (UniProt O15347)", "log2 fold change": -0.033}
{"target": "HRAS (UniProt P01112)", "log2 fold change": 0.138}
{"target": "HOOK3 (UniProt Q86VS8)", "log2 fold change": 0.024}
{"target": "GTPBP6 (UniProt O43824)", "log2 fold change": -0.034}
{"target": "HDHD2 (UniProt Q9H0R4)", "log2 fold change": -0.031}
{"target": "FANCI (UniProt Q9NVI1)", "log2 fold change": -0.037}
{"target": "HBZ (UniProt P02008)", "log2 fold change": -0.009}
